ALOX12 inh = blocks human arachidonate 12S-lipoxygenase | P18054 | purified 12hLO, xylenol orange hydroperoxide absorbance | Potency, µM (highest dose often 108 µM), without a hit: top-dose activity change, negative = inhibition, most hits filed as inhibitors | actives 1.1% (n = 580,000); note: % is set by controls: 0 for no effect and ±100 for the full control effect
Target sequence (P18054 whole entry, looked up): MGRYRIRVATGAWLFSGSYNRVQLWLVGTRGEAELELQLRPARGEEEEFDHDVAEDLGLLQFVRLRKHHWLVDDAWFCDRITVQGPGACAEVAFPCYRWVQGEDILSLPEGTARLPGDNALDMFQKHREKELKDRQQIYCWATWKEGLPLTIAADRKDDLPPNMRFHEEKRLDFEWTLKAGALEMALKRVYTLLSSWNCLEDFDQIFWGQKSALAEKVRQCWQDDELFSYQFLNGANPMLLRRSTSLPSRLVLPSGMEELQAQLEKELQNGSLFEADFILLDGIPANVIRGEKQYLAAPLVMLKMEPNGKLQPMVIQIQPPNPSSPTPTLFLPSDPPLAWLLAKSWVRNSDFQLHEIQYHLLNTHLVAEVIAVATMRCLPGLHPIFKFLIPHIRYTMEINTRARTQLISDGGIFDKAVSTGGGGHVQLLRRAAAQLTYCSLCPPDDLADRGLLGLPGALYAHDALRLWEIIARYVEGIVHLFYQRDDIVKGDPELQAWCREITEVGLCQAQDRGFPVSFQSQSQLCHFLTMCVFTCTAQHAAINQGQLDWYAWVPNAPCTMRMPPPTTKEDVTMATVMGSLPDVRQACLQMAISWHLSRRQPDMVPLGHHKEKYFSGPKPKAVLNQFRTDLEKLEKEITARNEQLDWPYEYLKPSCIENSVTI
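Purified human 12hLO (150 nM final) in 25 mM Hepes, 0.01% Triton X-100, pH 7.0 was preincubated 15 min at room temperature with compound. Then 40 uM arachidonic acid was added, 30 min. Hydroperoxide was read by Fe-XO absorbance ratio 573/405 nm.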
Glioma ERSR ind = induces the endoplasmic reticulum stress response in human glioma cells; U87-MG GRP78 promoter luciferase reporter, 16 h; Potency, µM, without a hit: at the highest dose activation, hits mostly activators; actives 0.02% (n = 420,000); AID 602332; note: series mostly up to about 76 µM; % of control where 0% means no effect; nearly all actives have a fitted effect of over 35% in size
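Stably transfected U87-MG human glioma cells carrying a GRP78-based luminescent sensor were seeded at 1000 cells/well, pin-dosed with compounds and incubated 16 h. Luciferase reagent was then added, and end-point luminescence was read after 10 min at room temperature.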
GLP-1R agonist = GLP-1 receptor (human) agonism; AID 624172; P43220; HEK293 GLP-1R CRE-luciferase, luminescence, 4-6 h; cells express a hypersensitive GLP-1R form; actives 0.007% (n = 380,000); Potency, µM (highest dose often 45.6 µM), without a hit: at the top dose activation, most hits filed as activators; note: % of control where 0% means no effect
GLP-1R inv ag = GLP-1 receptor (human) inverse agonism. Potency, µM (titrated, usually from 38.3 µM), without a hit: top-dose activity change, negative = inhibition, usual class: inhibitors. actives 1.6% (n = 410,000). HEK293 GLP-1R CRE-luciferase, luminescence, 24 h; GLP-1R form is constitutively active. P43220; note: % is set by controls: 0 for no effect and ±100 for the full control effect; nearly all actives have a fitted effect of over 55% in size
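Assay principle: reduced luminescence from a cAMP-responsive reporter in HEK293 cells co-expressing a constitutively active GLP-1R. Conditions: 24 hr compound incubation, 37 deg C, 5% CO2.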
PTHR1 agonist = agonists of human PTHR1 parathyroid hormone receptor; Q03431; HEK293 GP2 PTHR1 cells, GloSensor cAMP luminescence, 1 h; Potency, µM (series often up to 115 µM), for inactives: at the highest dose activation, hits mostly activators; actives 0.075% (n = 410,000); note: nearly all actives have a fitted effect of over 55% in size
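HEK-293-derived GP2 cells expressing PTHR1 and a GloSensor cAMP reporter, 3,000/well, plated overnight, given luciferin plus IBMX (each 0.5 mM as added) for 1 h at 37 °C, then compound for 1 h at 37 °C. Luminescence was read after 15 min at room temperature.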
GLS inhibitor = blocks human kidney-isoform glutaminase activity; GLS enzymatic activity, qHTS titration; Potency, µM (top dose mostly 45.5 µM), inactives show at the top dose activity change, negative = inhibition, hits mostly inhibitors; O94925; actives 0.21% (n = 410,000); AID 624170; note: % is set by controls: 0 for no effect and ±100 for the full control effect
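Read-out is an Amplex red fluorescence increase coupled through glutamate oxidase and HRP, measured before and after 30 min room-temperature incubation. hKGA is in 45 mM KH2PO4 (pH 8.2) with 0.02% Tween-20; glutamine added as 1mM solution.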
* = called active by the depositor; ! = not active in a repeat; [ ] = dose if it differs, or a comment. In the library only some 2.3% were active in any assay of this set; here they are far more common. Calls come from the whole dose curve; as a rule, active = well fitted curve in the direction sought with a large enough effect; inconclusive = small, poorly fitted or top-dose-only effect, or another doubt; inactive = no such curve, though single readings can be large; an effect the other way counts as inactive or inconclusive. Potency is the fitted concentration of half-maximal effect.

How did COC(=O)C1=C(c2ccccc2OCc2ccccc2)C[C@@H]2CC[C@H]1N2C(=O)NCc1ccccc1 do in these assays?
ALOX12 inh: inconclusive; Glioma ERSR ind: -1%; GLP-1R agonist: -3%; GLP-1R inv ag: inconclusive; PTHR1 agonist: -17%; GLS inhibitor: 6%

Results for CN1CCN(C(=O)COc2ccc(-c3nc4ccccc4s3)cc2)CC1 ?
ALOX12 inh: -35%; Glioma ERSR ind: -9%; GLP-1R agonist: -5%; GLP-1R inv ag: 6.3µM*; PTHR1 agonist: -30%[57.5 µM]; GLS inhibitor: -3%

What do the screens show for `COc1ccc(CNC[C@H]2C[C@@H]3CCN2C[C@@H]3c2cc(C3CCCCC3)nn2C)cc1`?
ALOX12 inh: 42%[176 µM]

Results for CC(C)N(C)CC1CCN(C(=O)c2cn(Cc3ccccc3)c3ccccc23)CC1 ?
ALOX12 inh: 14%

How did CC(C)c1ccc(-n2c(O)c(/C=N/NC(=O)c3ccccc3O)c(=O)[nH]c2=S)cc1 do in these assays?
ALOX12 inh: 40µM*; Glioma ERSR ind: 3%; GLP-1R agonist: 0%; GLP-1R inv ag: 8%; PTHR1 agonist: -10%; GLS inhibitor: 15%

What do the screens show for `CC1CCN(CC(=O)Nc2ccc(C#N)c(Cl)c2)CC1`?
ALOX12 inh: 1%

Results for COC(=O)C1=C(c2cccc(C#N)c2)C[C@@H]2CC[C@H]1N2C(=O)NCc1cc(C)oc1C(F)(F)F ?
ALOX12 inh: 3%; Glioma ERSR ind: -1%; GLP-1R agonist: 5%; GLP-1R inv ag: 1%; PTHR1 agonist: inactive; GLS inhibitor: 0%

What do the screens show for `CC[C@H]1CN2CC[C@H]1C[C@@H]2CNC(=O)c1ccco1`?
ALOX12 inh: 97%[176 µM]

What do the screens show for `COc1cccc(NP(=O)(Oc2ccccc2Cl)Oc2ccccc2Cl)c1`?
ALOX12 inh: 3%; Glioma ERSR ind: -9%; GLP-1R agonist: 8%; GLP-1R inv ag: inconclusive; PTHR1 agonist: inactive; GLS inhibitor: 3%

Results for c1ccc(CCCN2CCN(CCOC(c3ccccc3)c3ccccc3)CC2)cc1 ?
ALOX12 inh: inconclusive; Glioma ERSR ind: -7%; GLP-1R agonist: 3%; GLP-1R inv ag: inconclusive; PTHR1 agonist: -68%; GLS inhibitor: 12%

Results for COC(=O)C1=C(c2cc3ccccc3s2)C[C@@H]2CC[C@H]1N2C(=O)NCC1CC1 ?
ALOX12 inh: inconclusive; Glioma ERSR ind: 0%; GLP-1R agonist: 11%; GLP-1R inv ag: inconclusive; PTHR1 agonist: -42%; GLS inhibitor: 1%

Results for COC(=O)C1=C(c2cc3ccccc3s2)C[C@@H]2CC[C@H]1N2C(=O)NCc1ccc(C(F)(F)F)cc1 ?
ALOX12 inh: inconclusive; Glioma ERSR ind: -4%; GLP-1R agonist: -5%; GLP-1R inv ag: 4µM*; PTHR1 agonist: inactive; GLS inhibitor: -2%

How did Nc1cccc(-c2cn(C[C@H]3CC4CCN3C[C@@H]4C(=O)NCc3ccccc3)nn2)c1 (some centres undefined) do in these assays?
ALOX12 inh: 43%[176 µM]

Results for CCOC(=O)[C@]12Cc3cc(OC)ccc3[C@H]1N(C)C(=O)c1ccccc12 ?
ALOX12 inh: -29%; GLP-1R agonist: -3%; GLP-1R inv ag: 20%; PTHR1 agonist: -15%; GLS inhibitor: inconclusive

How did N#CC1c2ccccc2-n2nncc2CN1Cc1cc(Cl)cc(Cl)c1 (centres undefined) do in these assays?
ALOX12 inh: inconclusive; Glioma ERSR ind: -12%; GLP-1R agonist: -13%; GLP-1R inv ag: 1.3µM*; PTHR1 agonist: -29%; GLS inhibitor: 5%

Results for Cn1cccc1/C=C1/C(=O)NC(=S)N(Cc2ccc(F)cc2)C1=O ?
ALOX12 inh: 10µM*; Glioma ERSR ind: -4%; GLP-1R agonist: -6%; GLP-1R inv ag: -24%; PTHR1 agonist: -32%; GLS inhibitor: -21%

Results for O=c1[nH]c(=S)[nH]c(O)c1N=Nc1cccc(S(=O)(=O)N2CCOCC2)c1 ?
ALOX12 inh: 40µM*; Glioma ERSR ind: -1%; GLP-1R agonist: -6%; GLP-1R inv ag: 8%; PTHR1 agonist: -51%; GLS inhibitor: 3%

What do the screens show for `c1cncc(CN2CCNCC2)c1`?
ALOX12 inh: -24%

How did CN(C)P(=NC(=S)c1cccn1C)(N(C)C)N(C)C do in these assays?
ALOX12 inh: 40µM*; Glioma ERSR ind: -4%; GLP-1R agonist: -3%; GLP-1R inv ag: -5%; PTHR1 agonist: -2%[57.5 µM]; GLS inhibitor: 16%

Results for Cc1nc(-c2ccc(N(C)C)cc2)cc([C@H]2CN3CC[C@H]2C[C@@H]3CNC(=O)C(C)(C)C)n1 ?
ALOX12 inh: 83%[176 µM]

How did CCC(CC)c1cc([C@H]2CN3CC[C@H]2C[C@@H]3CNC2CCN(C(C)=O)CC2)nc(-c2ccncc2)n1 do in these assays?
ALOX12 inh: 97%

What do the screens show for `CCOC(=O)[C@]12Cc3cc(Cl)ccc3[C@H]1N(C)C(=O)c1ccccc12`?
ALOX12 inh: -35%; GLP-1R agonist: -10%; GLP-1R inv ag: 21%; PTHR1 agonist: -81%; GLS inhibitor: inconclusive

How did CCOc1ccc(N2C(=O)/C(=C/c3ccco3)C(=O)NC2=S)cc1 do in these assays?
Glioma ERSR ind: -6%; GLP-1R agonist: -6%; GLP-1R inv ag: -22%; PTHR1 agonist: -36%; GLS inhibitor: 1.8µM*

Results for c1ccc(CNCCc2c[nH]c3ccccc23)cc1 ?
ALOX12 inh: inconclusive; Glioma ERSR ind: 0%; GLP-1R agonist: 18%; GLP-1R inv ag: inconclusive; PTHR1 agonist: inactive; GLS inhibitor: 11%

Results for N#CC(C(=O)C12CC3CC(CC(C3)C1)C2)c1nc2ccccc2[nH]1 (centres undefined) ?
ALOX12 inh: 22%; Glioma ERSR ind: 1%; GLP-1R agonist: -3%; GLP-1R inv ag: 1.1µM*; PTHR1 agonist: inactive; GLS inhibitor: 17%

Results for CN(C)[C@@H]1C(=O)C(C(N)=O)=C(O)[C@@]2(O)C(=O)C3=C(O)c4c(O)cccc4[C@@](C)(O)C3[C@H](O)C12 (some centres undefined) ?
ALOX12 inh: inconclusive; Glioma ERSR ind: -2%; GLP-1R agonist: -5%; GLP-1R inv ag: -13%; PTHR1 agonist: -18%; GLS inhibitor: 10µM*!

How did COc1cc2c(cc1OCC1CC1)NC(=O)C21CCN(C(=O)c2cccc(C#N)c2)CC1 do in these assays?
ALOX12 inh: -5%[176 µM]

What do the screens show for `COC(=O)C1=C(c2ccc(OCc3ccccc3)cc2)C[C@@H]2CC[C@H]1N2C(=O)NCc1ccccc1OC`?
ALOX12 inh: 0%; Glioma ERSR ind: -3%; GLP-1R agonist: 5%; GLP-1R inv ag: 13µM*; PTHR1 agonist: inactive; GLS inhibitor: -1%

Results for NS(=O)(=O)c1ccc(N=Nc2c(O)[nH]c(=S)[nH]c2=O)cc1 ?
ALOX12 inh: 40µM*; Glioma ERSR ind: -4%; GLP-1R agonist: 0%; GLP-1R inv ag: 11%; PTHR1 agonist: 4%; GLS inhibitor: 6%

Assay outcomes from PubChem BioAssay.
